According to PubChem BioAssay (NCI):
This is part of a sample that, as a whole, favours compounds with a hit. Of some 83,000 tested, about 20% had one in any assay.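 Step 1: grow cells in 96-well plates. Step 2: add test compound at a single concentration. Step 3: incubate 48 h. Step 4: record percent growth.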 Values without a mark were called inactive. Activity calls are given as the source filed them. How the source made its calls: active means growth percent below 10; inactive means the rest.

What was measured:
Assay in all cases: NCI-60 one-dose screen, 48 h (100 = growth as untreated, 0 = no growth, -100 = all killed)
[1] = system: SK-MEL-2 melanoma; conditions: 10 µM unless noted
[2] = system: EKVX NSCLC; conditions: 10 µM unless noted
[3] = system: SN12C renal; conditions: 10 µM unless noted
[4] = system: UO-31 renal; conditions: 10 µM unless noted
[5] = system: TK-10 renal; conditions: 10 µM unless noted
[6] = system: ACHN renal; conditions: 10 µM unless noted
[7] = system: CAKI-1 renal; conditions: 10 µM
[8] = system: A498 renal; conditions: 10 µM unless noted
[9] = system: CCRF-CEM leukemia; conditions: 10 µM unless noted
[10] = system: MOLT-4 leukemia; conditions: 10 µM unless noted
[11] = system: SR leukemia; conditions: 10 µM unless noted
[12] = system: RPMI-8226 leukemia; conditions: 10 µM unless noted
[13] = system: OVCAR-8 ovarian; conditions: 10 µM unless noted
[14] = system: OVCAR-5 ovarian; conditions: 10 µM unless noted
[15] = system: OVCAR-4 ovarian; conditions: 10 µM unless noted
[16] = system: SK-OV-3 ovarian; conditions: 10 µM unless noted
[17] = system: IGROV1 ovarian; conditions: 10 µM unless noted
[18] = system: OVCAR-3 ovarian; conditions: 10 µM unless noted
[19] = system: HS 578T breast; conditions: 10 µM unless noted
[20] = system: NCI/ADR-RES ovarian; conditions: 10 µM unless noted

| SMILES | growth [1] | growth [2] [%] | growth [3] [%] | growth [4] | growth [5] [%] | growth [6] | growth [7] [%] | growth [8] | growth [9] | growth [10] [%] | growth [11] [%] | growth [12] | growth [13] [%] | growth [14] [%] | growth [15] | growth [16] [%] | growth [17] | growth [18] [%] | growth [19] | growth [20] [%] |
| --- | --- | --- | --- | --- | --- | --- | --- | --- | --- | --- | --- | --- | --- | --- | --- | --- | --- | --- | --- | --- |
| Oc1ccc(CSc2nnc(-c3ccc(Br)cc3)o2)c2cccnc12 | 68.1% | 58.9 | 45.2 | 7.37% (active) | 60 | 17.8% | 25.6 | 74.5% | 15.2% | 24.1 | 42.3 | 10.8% | 27.7 | 89.6 | 22% | 50.2 | 31.6% | 27.4 | -2.18% (active) | 13.4 |
| Nc1cc(F)ccc1NC(=O)c1ccc(NC(=O)C/C=C/c2cccnc2)cn1 | 9.74% (active) | 49.7 | 20.1 | 5.53% (active) | 22.3 | 31.3% | 33.9 | -13.2% (active) | 15.1% | 24.7 | 24.6 | -3.11% (active) | 17.8 | 21.4 | 29.1% | 34.9 | 13.8% | 27.4 | 21.1% | 20.4 |
| COc1ccc(OC)c([C@H]2c3[nH]c4ccccc4c3C[C@H]3C(=O)N(CCCCCCC(=O)NO)CC(=O)N23)c1 | 86.6% | 93.1 | 84.9 | 78.5% | 101 | 94.2% | 78.4 | 102% | 46.1% | 63.2 | 36.7 | 60.4% | 73.9 | 100 | 80% | 86.2 | 71.6% | 76.3 | 93.5% | 99.5 |
| O=C(CCCCCCN1CC(=O)N2[C@@H](c3ccccc3)c3[nH]c4ccccc4c3C[C@H]2C1=O)NO | 68.4% | 84.3 | 78.4 | 57.1% | 69.4 | 87.3% | 65.5 | 87.1% | 24.5% | 20.9 | 37.2 | 26.7% | 39.6 | 58 | 65.6% | 70.1 | 60.6% | 55.5 | 68.8% | 77.9 |
| CC1CCN(S(=O)(=O)c2ncsc2-c2ccccc2)CC1 | 96.2% | 74.7 | 95.4 | 86.9% | 127 | 87% | 77.4 | 81.6% | 74.2% | 66.7 | 55.7 | 25.5% | 101 | 94.8 | 88.5% | 95 | 94.2% | – | 40.3% | – |
| NC(=S)N/N=C(/C=C/c1cn(-c2ccccc2)nc1-c1ccc(Cl)cc1)c1cc2ccccc2oc1=O | 82.5% | 35 | 44.3 | 28.5% | 89.9 | 43.7% | 45.9 | 69.3% | 8.22% (active) | 23.7 | 39.7 | 41% | 31.3 | 67.3 | 39.4% | 85.2 | 36% | – | 69.2% | – |
| COc1cc2cc(Oc3ccc(NC(=O)Nc4cccc(C(F)(F)F)c4)cc3)c(C)nc2cc1OCCN(C)C | 111% | 92.9 | 92.3 | 89.8% | 110 | 97.3% | 89.9 | 106% | 71.4% | 80.5 | 26.1 | 92.3% | 97.9 | 108 | 92.9% | 107 | 102% | 122 | 112% | 93.9 |
| C/C(=C(/C)C1CC1CCN(C(=O)c1ccccn1)S(=O)(=O)c1ccc(C)cc1)C1CCCCC1 (configuration not stated) | 101% | 77.6 | 98.2 | 86.4% | 105 | 99.3% | 78.9 | 94.6% | 92.5% | 88.2 | 105 | 92.2% | 96.8 | 93.1 | 83.8% | 101 | 103% | 108 | 102% | 81.9 |
| CCCCOc1ccc(S(=O)(=O)N2CCN(c3nccc(N4CCOCC4)n3)CC2)cc1 | 33.5% | 46.3 | 28.7 | 24.8% | 44.3 | 15.1% | 13.8 | -1.44% (active) | 49.8% | 24.2 | 46.3 | 6.35% (active) | 49.5 | 56.2 | 49.4% | 12.8 | 9.51% (active) | 105 | 69.4% | 31.2 |
| CC(C)Sc1nc(NC2CC2)c(C#N)c(-c2ccccc2)n1 | 124% | 101 | 57.8 | 48.5% | 123 | 29.1% | 68 | 64.5% | 85.1% | 92.6 | 96.5 | 91% | 84.9 | 84.4 | -8.11% (active) | 78.6 | 19.8% | – | 68.7% | 74.5 |
| O=C(CN1C(=O)S/C(=C\c2ccccc2)C1=O)Nc1ccc(C(=O)/C=C/c2cc3ccccc3nc2Cl)cc1 | 83.1% | 65.3 | 91.2 | 57.7% | 84.9 | 83% | 64.1 | 86% | 77.2% | 51.4 | 42.4 | 26.2% | 81.9 | 99.5 | 41.9% | 82.5 | 80.4% | 85.6 | 96.1% | 88.8 |
| COc1ccc(/C=N/Nc2nc(N/N=C/c3ccc(OC)cc3O)nc(N3CCOCC3)n2)c(O)c1 | 82.6% | 46.6 | 75.1 | 11.2% | 78.1 | 27.9% | 37.9 | 66.8% | 27.1% | 35.3 | 27.4 | 41.7% | 69.1 | 68.1 | 63.1% | 89.1 | 51.1% | 19.1 | 77.7% | 23.1 |
| Oc1ccc(CSc2nnc(-c3ccc(Oc4ccccc4)cc3)n2-c2ccccc2)c2cccnc12 | 37.6% | 14.8 | 19.1 | -5.33% (active) | 23.6 | 6.83% (active) | 13.1 | 35.2% | 10.3% | 18.7 | 45.8 | 7.82% (active) | 16.5 | 42.7 | 17.9% | 14.1 | 11.7% | – | 18.7% | – |
| Cc1nn(-c2ccc(Cl)cc2)c(C)c1N=Nc1ccc2oc(=O)ccc2c1 | 110% | 85.6 | 56.4 | 64.8% | 89.6 | 79.4% | 73.7 | 85.6% | 82% | 89.3 | 67.1 | 72.3% | 56.9 | 104 | 34.4% | 114 | 80.9% | 104 | 75.9% | 69.5 |
| COc1ccc(-c2nnc(/N=C3/C(=O)Nc4ccc(Br)cc43)o2)cc1 | 101% | 91.7 | 107 | 81.3% | 143 | 93.7% | 88.8 | 91.9% | 96% | 96.1 | 97.8 | 96.2% | 99.9 | 107 | 101% | 108 | 91.9% | – | 116% | 102 |
